Laboratory results as given in PubChem BioAssay (NCATS).
Activity calls are given as the source filed them. Calls follow the shape of the dose curve; as a rule, active = well fitted curve in the direction sought with a large enough effect; inconclusive = small, poorly fitted or top-dose-only effect, or another doubt; inactive = no such curve, though single readings can be large or run the other way.

target: Hexokinase-4 (Homo sapiens) + Glucokinase regulatory protein (Homo sapiens) (UniProt P35557+Q14397); assay: qHTS assay for inhibitors of recombinant human GCK-GKRP interaction: ADP-Glo assay (AID 743206); settings: ADP-Glo luminescence, 60 min, 0% = vehicle-only wells with enzyme present; series mostly up to 76.9 µM
Sequence (P35557 whole entry, looked up): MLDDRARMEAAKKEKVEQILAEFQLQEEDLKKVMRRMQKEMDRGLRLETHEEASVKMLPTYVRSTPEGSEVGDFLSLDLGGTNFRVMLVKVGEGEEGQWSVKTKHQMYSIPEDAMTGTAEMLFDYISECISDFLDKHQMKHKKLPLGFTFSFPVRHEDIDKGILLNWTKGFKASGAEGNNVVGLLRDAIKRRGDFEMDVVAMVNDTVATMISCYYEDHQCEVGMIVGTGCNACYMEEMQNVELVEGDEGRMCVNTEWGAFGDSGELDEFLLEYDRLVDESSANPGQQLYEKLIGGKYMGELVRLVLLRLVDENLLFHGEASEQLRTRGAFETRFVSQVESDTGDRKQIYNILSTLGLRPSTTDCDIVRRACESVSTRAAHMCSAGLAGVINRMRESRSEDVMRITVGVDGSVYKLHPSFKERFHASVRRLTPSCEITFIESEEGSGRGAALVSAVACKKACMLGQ
Sequence (Q14397 whole entry, looked up): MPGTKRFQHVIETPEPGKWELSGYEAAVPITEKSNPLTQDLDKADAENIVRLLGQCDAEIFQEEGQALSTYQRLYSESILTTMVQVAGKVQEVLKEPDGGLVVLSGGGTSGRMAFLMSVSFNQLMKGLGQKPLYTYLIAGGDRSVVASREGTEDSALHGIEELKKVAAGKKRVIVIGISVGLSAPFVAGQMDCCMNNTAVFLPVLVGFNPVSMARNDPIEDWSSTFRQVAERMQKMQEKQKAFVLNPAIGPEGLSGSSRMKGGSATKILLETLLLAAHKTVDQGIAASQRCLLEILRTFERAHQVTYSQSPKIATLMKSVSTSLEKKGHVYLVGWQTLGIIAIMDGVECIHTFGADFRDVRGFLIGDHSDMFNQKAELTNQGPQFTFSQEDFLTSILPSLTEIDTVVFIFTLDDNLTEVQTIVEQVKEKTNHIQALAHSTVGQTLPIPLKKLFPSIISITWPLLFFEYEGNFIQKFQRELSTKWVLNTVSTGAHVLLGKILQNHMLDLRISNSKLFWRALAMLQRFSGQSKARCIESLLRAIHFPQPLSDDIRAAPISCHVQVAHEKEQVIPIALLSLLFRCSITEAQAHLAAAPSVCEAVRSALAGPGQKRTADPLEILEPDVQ
Description: Glucokinase (GCK) is a glucose sensor in hepatocytes and pancreatic beta-cells. Hepatic GCK is regulated by glucokinase regulatory protein (GKRP), which is predominantly localized to the liver. GKRP binds to GCK inhibiting its activity in the fasting state while in the presence of glucose the GKRP is displaced. There is an additional layer of regulation by fructose 1-phosphate and fructose 6-phosphate, which inhibit and enhance the GCK-GKRP interaction, respectively. GCK plays a role in glucose homeostasis and there is an interest in the development of strategies to activate GCK to lower blood glucose levels in type 2 diabetes. To date the majority of effort has focused on direct activation of GCK and the assays developed herein look to activate GCK by inhibiting its binding to GKRP. A compound that inhibits the interaction of GCK with GKRP could be important for the treatment of diabetes and can also be used as a tool compound to further elucidate GCK-GKRP biology. To that end, we have developed a sensitive HTS biochemical assay where in GCK activity is coupled to luciferase to interrogate the GCK-GKRP interaction. This assay was screened against a small compound library to look for modulators of activity.
2 uL of 15 nM GST-GCK and 15 nM FLAG-GKRP proteins with 2 uM S6P (columns 1-2, 4-48; Millipore, Billerica, MA) are dispensed into Greiner, white solid-bottom 1536-well assay plates; columns 3 receive buffer without GCK as a control for maximum inhibition. Compounds (23 nL) are then transferred via Kalypsys pin tool equipped with 1536-pin array (10 nL slotted pins, V&P Scientific, San Diego, CA). The library compounds are in columns 5-48 and columns 1-4 serve as controls with DMSO in columns 1 and 3 and 26 mM 1:1.5 fold serial of gluckokinase activator (GKA-EMD) in column 2 and 26 mM of the glucokinase activator (GKA-EMD) in column 4. Following addition of compound, 1 uL of ATP […] is added, and the plate is incubated for 60 minutes at room temperature. The amount of ADP is then quantified by the ADP-Glo Kit (Promega, Madison, WI). First, 2 uL of the first kit reagent is added, and the reaction is incubated for 45 minutes; then, 4 uL of the second kit reagent are added and the reaction is incubated for 30 minutes at which time the luminescence is read on a Viewlux plate reader (Perkin-Elmer, Waltham, MA). The final concentration of reagents in the reaction are 0.4 mM ATP, 25 mM Hepes pH 7.6, 25 mM KCl, 2 mM MgCl2, 1 mM DTT, 0.025% BSA, 0.01% Tween 20, 5 mM glucose. Data are normalized to DMSO-treated control columns with (maximum signal) and without (minimum signal) enzyme.

SMILES	outcome
O=C1c2c(O)cc(O)cc2OC(c2ccc(O)c(O)c2)C1O (configuration not stated)	inactive
O=C(O)c1cccnc1Nc1cccc(C(F)(F)F)c1	inactive
CC(=O)N1CCN(c2ccc(OC[C@H]3CO[C@](Cn4ccnc4)(c4ccc(Cl)cc4Cl)O3)cc2)CC1	inactive
Cc1cccc(C#Cc2ccccc2)n1	inactive
O=C(CCc1ccc(O)cc1)c1c(O)cc(O)cc1O	inactive
COc1ccc2cc([C@H](C)C(=O)O)ccc2c1	inactive
Cc1cc(O)c2c(c1)C(=O)c1cc(O)cc(O)c1C2=O	inactive
CC1(C)C(=O)N(CCN2CCC(C(=O)c3ccc(F)cc3)CC2)c2ccccc21	inactive
CC(C)c1ccc2c(c1)c(SC(C)(C)C)c(CC(C)(C)C(=O)O)n2Cc1ccc(Cl)cc1	inactive
Oc1ccc2ccccc2c1SSc1c(O)ccc2ccccc12	inactive
C[C@H](Cc1ccc(O)c(O)c1)[C@@H](C)Cc1ccc(O)c(O)c1	inactive
O=Nc1c(-c2c(O)[nH]c3cc(Br)ccc23)[nH]c2ccccc12	inactive
COc1ccccc1N1CCN(CCN(C(=O)C2CCCCC2)c2ccccn2)CC1	inactive
O=c1c(O)c(-c2cc(O)c(O)c(O)c2)oc2cc(O)cc(O)c12	inactive
COc1cc2nc(N3CCN(C(=O)C4CCCO4)CC3)nc(N)c2cc1OC (configuration not stated)	inactive
O=C1c2ccccc2-c2n[nH]c3cccc1c23	inactive
CNC[C@H](O)c1ccc(O)c(O)c1	inactive
Nc1nc(N)c(N=O)c(OCC2CCCCC2)n1	inactive
Oc1ccc(-c2nc(-c3ccc(F)cc3)c(-c3ccncc3)[nH]2)cc1	inactive

SMILES	outcome
O=c1ccc2ccc(O)c(O)c2o1	inactive
COc1cc2c(cc1OC)C1CC(=O)C(CC(C)C)CN1CC2 (configuration not stated)	inactive
O=c1c(O)c(-c2ccc(O)cc2O)oc2cc(O)cc(O)c12	inactive
OC(CN1CCN(c2cccc(Cl)c2)CC1)C(c1ccccc1)c1ccccc1 (configuration not stated)	inactive
CC1(C)NC(=O)N(c2ccc([N+](=O)[O-])c(C(F)(F)F)c2)C1=O	inactive
CCOC(=O)C(C)Oc1cccc2c(=O)n(CC(=O)Nc3ccc4c(c3)OCCO4)ccc12 (configuration not stated)	inactive
Cc1c(OCC(F)(F)F)ccnc1CS(=O)c1nc2ccccc2[nH]1 (configuration not stated)	inactive
O=C1NC(=O)C(c2ccccc2[N+](=O)[O-])=C1Nc1ccc(O)c(Cl)c1	inactive
Nc1nc(OCc2ccccc2)c2[nH]cnc2n1	inactive
NNc1nncc2ccccc12	inactive
O=C(c1ccccc1)c1ccc2n1CCC2C(=O)O (configuration not stated)	inactive
NCCCCNCCCN	inactive
O=c1cc(N2CCOCC2)oc2c(-c3ccccc3)cccc12	inactive
NC(=NCc1ccccc1)NC(=O)c1nc(Cl)c(N)nc1N	inactive
C[C@@H](N)C1CCC(C(=O)Nc2ccncc2)CC1 (some centres not stated)	inactive
Nc1ccn([C@@H]2O[C@H](CO)[C@@H](O)C2O)c(=O)n1 (some centres not stated)	inactive
CC(=O)O[C@H]1C(=O)[C@@]2(C)C([C@H](OC(=O)c3ccccc3)[C@]3(O)C[C@H](OC(=O)[C@H](O)[C@@H](NC(=O)c4ccccc4)c4ccccc4)C(C)=C1C3(C)C)[C@]1(OC(C)=O)CO[C@@H]1C[C@@H]2O (some centres not stated)	inactive
CN(C)CCCC1(c2ccc(F)cc2)OCc2cc(C#N)ccc21 (configuration not stated)	inactive
